Source: PubChem (National Center for Advancing Translational Sciences (NCATS))
In the library only some 3.3% were active in any assay of this set; here they are far more common.
Sm TGR block: inhibitors of Schistosoma mansoni thioredoxin glutathione reductase. Q962Y6. purified TGR, DTNB reduction, TNB absorbance 405 nm. Potency, µM (top dose mostly 114 µM), inactives show top-dose activity change, negative = inhibition, usual class: inhibitors. 360,000 tested, 3% active. AID 485364; further: nearly all actives have a fitted effect of over 60% in size
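Kinetic colorimetric format: TGR-catalysed, NADPH-driven DTNB reduction monitored via TNB absorbance. Enzyme dispensed at 20 nM; compound exposure 15 min at room temperature before reaction start.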
AmpC detergent: inhibitors of E. coli AmpC beta-lactamase with detergent. AmpC hydrolysis of nitrocefin, absorbance 480 nm, 0.01% Triton. Potency, µM (doses to about 114 µM), for inactives: at the top dose activity change, negative = inhibition, most hits filed as inhibitors. 370,000 tested, 0.041% active. AID 485294. P00811;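 further: 0% = no-compound wells and -100% = no-enzyme wells; nearly all actives have a fitted effect of over 25% in size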
Target sequence (P00811 whole entry, looked up): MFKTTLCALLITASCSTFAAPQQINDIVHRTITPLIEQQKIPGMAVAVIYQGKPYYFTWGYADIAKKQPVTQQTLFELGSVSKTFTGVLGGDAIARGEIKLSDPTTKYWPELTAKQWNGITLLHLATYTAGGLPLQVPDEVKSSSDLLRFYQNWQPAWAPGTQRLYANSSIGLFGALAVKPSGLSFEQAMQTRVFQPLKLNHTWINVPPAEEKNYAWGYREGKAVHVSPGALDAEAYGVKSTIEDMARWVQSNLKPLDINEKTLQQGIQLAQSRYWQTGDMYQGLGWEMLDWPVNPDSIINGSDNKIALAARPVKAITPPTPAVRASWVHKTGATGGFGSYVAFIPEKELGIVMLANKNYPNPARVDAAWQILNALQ
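20 mM phosphate pH 7.0 + 0.01% (detergent screen) or 0.0001% Triton X-100; 5.3 nM AmpC reagent; cpd preinc 15 min RT; nitrocefin (800 uM stock) to start; A480 q20 s × 4 min; Activity was normalised to no-enzyme and no-compound control wells.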
AmpC no deterg: inhibitors of E. coli AmpC beta-lactamase without detergent | 330,000 tested, 0.52% active | Potency, µM (series often up to 57.1 µM), inactives show top-dose activity change, negative = inhibition, most hits filed as inhibitors | AmpC nitrocefin hydrolysis, absorbance 480 nm, 0.0001% Triton | P00811;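 further: plate controls were no compound for no effect and no enzyme for full effect; nearly all actives have a fitted effect of over 20% in size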
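20 mM phosphate pH 7.0 + 0.01% (detergent screen) or 0.0001% Triton X-100; 5.3 nM AmpC reagent; cpd preinc 15 min RT; nitrocefin (800 uM stock) to start; A480 q20 s × 4 min; Activity was normalised to no-enzyme and no-compound control wells.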
An asterisk follows results filed as active; ? = inconclusive; · = no result given. The call rests on the fitted dose curve; in most records, active means well fitted curve in the direction sought with a large enough effect; inconclusive means small, poorly fitted or top-dose-only effect, or another doubt; inactive means no such curve, though single readings can be large; an effect the other way counts as inactive or inconclusive. Unless noted, on the % scale 0 is the no-effect control and ±100 the full control effect; potency means the concentration at half of the fitted maximal effect.

SMILES	Sm TGR block	AmpC detergent	AmpC no deterg
NNC(=O)CCN1CCN(C(c2ccccc2)c2ccccc2)CC1	13%	0%	50%
O=c1oc2c(CN3CCOCC3)c(O)ccc2c2c1CCCC2	79µM*	-14%	-20%
O=C(Nc1nccs1)c1cc(-c2ccco2)nc2ccccc12	56µM*	-13%	?
O=C(CSC1CCCCC1)Nc1ccccc1Br	-5%	0%	-1%
Cc1cccc(NC(=O)CN(c2ccc(C(C)C)cc2)S(=O)(=O)c2c(C)nn(C)c2C)n1	6%	?	135%
CC1(C)CC(=O)C(C=NCCN2CCN(C(=O)CC3CCCC3)CC2)=C(O)C1	7%	-18%	16%
COc1cccc(CNC(=O)CCC2CCCN(C(=O)c3ccc(OC)c(F)c3)C2)c1 (stereo unspecified)	-3%	-5%	44%
Cc1cc(CNC(=O)CC2C(=O)NCCN2Cc2ccccc2C(F)(F)F)on1 (stereo unspecified)	35µM*	11%	21%
CCOC(=O)C(CN1CCCC1)c1ccccc1 (stereo unspecified)	0%	?	-11%
c1ccc(-c2cnc(CSc3nnc4ccccn34)o2)cc1	10µM*	-15%	0%
CC1=C(c2ccc(C)cc2)S(=O)(=O)NC1=NCCCN1CCN(c2ccc(F)cc2)CC1	-5%	15%	·
CC(C)C1OC(c2cccc(NC(=O)c3cccs3)c2)OCC1(C)C (stereo unspecified)	7%	5%	?
Cc1cnc(C(=O)OCC(=O)NCc2ccc(Cl)cc2)cn1	·	·	-21%
COc1ccccc1/C=C/C(C)=O	-8%	-10%	-6%
CC(C)COC(=O)c1cc(-c2ccc(/C=N/n3cnnc3)o2)ccc1Cl	22µM*	3%	-23%
O=C(NNC(=O)C1CCC1)c1ccc(Br)cc1	0%	?	-16%
Fc1ccc(-c2nn(-c3ccccc3)cc2CNCc2ccccc2)cc1	·	-7%	-6%
c1ccc(-c2nn3c(-c4ccco4)nnc3s2)nc1	25µM*	-13%	-20%
Cc1cc(C)cc(Oc2coc3c(CN(C)C)c(O)ccc3c2=O)c1	11%	?	-15%
C#CCOCCOCCOCCNc1nc(N2CCN(C(=O)[C@H](CCC(=O)O)n3cc(C(N)CO)nn3)CC2)nc(N2CCN(C(=O)[C@H](CCC(=O)O)n3cc(C(N)[C@H](C)CC)nn3)CC2)n1 (stereo partly specified)	28µM*	-6%	116%
Cc1ccc(-c2cc(C(=O)NN3CCOCC3)c3cc(Br)ccc3n2)o1	10µM*	-1%	26%
O=c1oc2c(CN3CCOCC3)c(O)c(Cl)cc2c2c1CCCC2	45µM*	?	-13%
O=S(=O)(NCC(c1ccco1)N1CCN(c2ccccc2F)CC1)c1ccccc1 (stereo unspecified)	-2%	2%	-21%
CCOc1cc(CNCc2ccc3c(c2)OCO3)ccc1OC	-1%	-14%	-6%
COc1ccc(C2C=C(c3ccc(F)cc3)Nc3nc(-c4ccc(Cl)cc4)nn32)cc1 (stereo unspecified)	1%	8%	·
SMILES	Sm TGR block	AmpC detergent	AmpC no deterg
Cc1ccccc1C(=O)N1CCC(C(=O)N(CC(C)C)c2c(N)n(Cc3ccccc3)c(=O)[nH]c2=O)CC1	-4%	-12%	-31%
C=CCS(=O)(=O)c1nc2ccccc2s1	14µM*	2%	-2%
O=C(COC(=O)CNS(=O)(=O)/C=C/c1ccccc1)Nc1cc(S(=O)(=O)N2CCCCC2)ccc1Cl	13%	0%	-47%
O=C(CCc1nc2ccccc2[nH]1)NCc1ccc2c(c1)OCO2	-12%	?	-2%
CC(C)(C)c1ccc(C(=O)NCC(c2cccs2)S(=O)(=O)c2ccccc2)cc1 (stereo unspecified)	-4%	1%	·
Cc1ccc(-n2c(SCC(=O)N/N=C/c3c(C)nn(-c4ccccc4)c3C)nc3ccccc3c2=O)cc1	-4%	?	-21%
C/C(=N/O)c1no[n+]([O-])c1/C(C)=N\O	7.1µM*	-4%	5%
COc1ccc(C(=O)CN2CCN(c3cc(C)nc4ccccc34)CC2)cc1	20µM*	-7%	11%
O=C(Nc1cccc(F)c1)C1CCCN(S(=O)(=O)c2cnc[nH]2)C1 (stereo unspecified)	2%	-4%	-24%
COc1ccc(/C=C2\CCc3ccccc3C2=O)cc1OC	-14%	-2%	46%
COc1ccc(CCN(C)Cc2c(O)ccc3ccccc23)cc1OC	1.4µM*	-2%	-7%
C=C(CCC(=O)c1ccccc1)C(=O)c1ccccc1	45µM*	-20%	-22%
COc1ccc(CCN(C)Cc2cccc3ccccc23)cc1OC	13%	-11%	12%
CCS(=O)(=O)c1ncc(N(Cc2ccccc2)Cc2ccco2)c(C(=O)Nc2cccc(Cl)c2C)n1	0%	0%	·
CCOC(=O)c1sc(N2C(=O)C(O)=C(C(=O)c3ccco3)C2c2ccc(C)o2)nc1C (stereo unspecified)	7.9µM*	0%	-41%
O=S(=O)(c1ccc(Cl)s1)N1CCCc2cccc(O)c21	-25%	2%	-36%
C[N+]1(C)C2CC[C@H]1CC(OC(=O)C(CO)c1ccccc1)C2 (stereo partly specified)	-8%	?	-17%
CN(C)c1ccc(/C=N/NC(=O)c2ccccc2O)o1	22µM*	-3%	-38%
COC(=O)c1ccc(N)cc1O	-6%	0%	-10%
O=C(CCNC(=O)c1ccccc1)NNC(=O)COc1ccccc1Cl	·	·	-16%
CCOP(=O)(OCC)c1cccc(P(=O)(c2ccccc2)c2ccccc2)c1O	0%	-14%	0%
CSc1ccc(C(=O)C2CCCN(C(=O)Cc3nonc3C)C2)cc1 (stereo unspecified)	4%	5%	32%
Cc1snc(SCC(=O)c2ccc(Cl)cc2)c1C#N	3%	?	-50%
O=C(NN1CCOCC1)c1cc(-c2ccc(Br)s2)nc2ccccc12	2%	-3%	0%
Cc1ccc(CN2C(=O)CC(Nc3ccc(N4CCOCC4)cc3)C2=O)cc1 (stereo unspecified)	40µM*	-11%	2%
SMILES	Sm TGR block	AmpC detergent	AmpC no deterg
Nc1c(C(=O)NCc2ccco2)c2nc3ccccc3nc2n1CCN1CCCCC1	-18%	4%	181%
COc1ccc(CCNC(=O)CS(=O)(=O)c2cn(CC(=O)N3CCOCC3)c3ccccc23)cc1OC	25µM*	6%	5%
O=C(Cn1[nH]c(=O)c2ccccc2c1=O)NCCN1C(=O)S/C(=C\c2ccccc2)C1=O	·	·	-26%
COCCn1cnc2c(c1=O)c1nc3ccccc3nc1n2/N=C/c1ccc(OC)c(OC)c1	-8%	-4%	40%
COc1cccc(OC)c1C(=O)Nc1ccc(-c2nc3ncccc3o2)cc1	5%	12%	·
CCOc1ccc(CCNS(=O)(=O)c2cc3c(cc2C)NC(=O)CO3)cc1OCC	-20%	-8%	-7%
